# An excerpt weighted towards active compounds, which were near 3.8% of everything screened.
# MBNL1-CUG inh: blocks human MBNL1 binding to CUG repeat RNA; Q9NR56; TR-FRET MBNL1-His/biotin-(CUG)12 binding, 665/545 ratio; Potency, µM (series often up to 57.5 µM), without a hit: at the top dose activity change, negative = inhibition, actives largely listed as inhibitors; 280,000 tested, 0.036% active; active = well fitted inhibition curve with a large enough effect in the signal ratio, with a control signal flat, not every such curve was filed as active; inconclusive = small, poorly fitted or top-dose-only effect, or effect the other way, or a change in a side signal; inactive = no such curve, though single readings can be large or run the other way; the % refers to the signal ratio; note: potency is the fitted concentration of half-maximal effect; % is set by controls: 0 for no effect and ±100 for the full control effect
#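 His-tagged MBNL1 binding to biotinylated (CUG)12 RNA was measured by TR-FRET using terbium anti-His antibody (0.055 ng/ul final) and streptavidin-XL665 (5 nM final). Compounds were titrated 92 nM to 58 uM; 60 min at room temperature.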
# hERG WT inh: inhibitors of human wildtype KCNH2 potassium channel | Q12809 | U2OS, BacMam KCNH2, thallium flux FluxOr; stronger effect = lower value | activity change, % at 1.84 µM | 340,000 tested, 0.37% active | AID 720551;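 active = maximum activity change below -70%; inconclusive = maximum activity change between -70% and -50%; inactive = maximum activity change above -50%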; note: % is set by controls: 0 for no effect and ±100 for the full control effect
#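 U2OS cells transduced with wild-type KCNH2 virus are loaded with FluxOr dye for 45 min, and thallium flux is measured in kinetic reads before and after stimulation buffer. Rate constants are normalized to DMSO controls.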
# VDR inhibitor: vitamin D3 receptor (human) inhibition; AID 504847; P11473; Potency, µM, inactives show max response, negative = inhibition, most hits filed as inhibitors; 400,000 tested, 0.93% active; VDR-SRC2-3 peptide fluorescence polarization, 2 h; note: potency is the fitted concentration of half-maximal effect; % is set by controls: 0 for no effect and ±100 for the full control effect
#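 The screen uses fluorescence polarization to detect compounds that interfere with recruitment of the SRC2-3 coactivator peptide to VDR; plates are read after 2 h at room temperature.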
# PLK1 PBD block: blocks phosphopeptide binding to human PLK1 polo-box domain | P53350 | Potency, µM, for the others: max response, negative = inhibition, most hits filed as inhibitors | AID 720504 | 360,000 tested, 2.8% active | Plk1 PBD binding of FITC phosphopeptide, fluorescence polarization; note: potency is the fitted concentration of half-maximal effect; series mostly up to about 57 µM; % is set by controls: 0 for no effect and ±100 for the full control effect; nearly all actives have a fitted effect of over 65% in size
# KCNH2 3.1 block: inhibitors of human KCNH2 3.1 potassium channel isoform | 340,000 tested, 0.95% active | U2OS KCNH2 3.1, thallium flux FluxOr; stronger effect = lower value | activity change, % (tested at about 1.8 µM) | AID 720553;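 active = maximum activity change below -70%; inconclusive = maximum activity change from -70% to -50%; inactive = maximum activity change above -50%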;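 note: thallium influx rate constant from kinetic fluorescence after stimulation buffer; % is set by controls: 0 for no effect and ±100 for the full control effect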
#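 Thallium flux via FluxOr fluorescence (Red40 quencher, 45 min loading) in U2OS cells virally expressing the KCNH2 3.1 isoform (1.77 x 10^8 /mL virus, overnight at 37 C). Rate constants from 2-min kinetic reads post-stimulation, normalised to positive and negative controls.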
# CBFb-RUNX1 inh: CBF-beta/RUNX1 interaction disruption; Q01196+Q13951; AlphaScreen CBFb-His/RUNX1-biotin binding, biochemical; Potency, µM (doses to about 59.8 µM), without a hit: at the highest dose activity, negative = inhibition, hits mostly inhibitors; 230,000 tested, under 10 active; AID 1477; note: % of control where 0% means no effect
# Target sequence (Q01196 whole entry, looked up): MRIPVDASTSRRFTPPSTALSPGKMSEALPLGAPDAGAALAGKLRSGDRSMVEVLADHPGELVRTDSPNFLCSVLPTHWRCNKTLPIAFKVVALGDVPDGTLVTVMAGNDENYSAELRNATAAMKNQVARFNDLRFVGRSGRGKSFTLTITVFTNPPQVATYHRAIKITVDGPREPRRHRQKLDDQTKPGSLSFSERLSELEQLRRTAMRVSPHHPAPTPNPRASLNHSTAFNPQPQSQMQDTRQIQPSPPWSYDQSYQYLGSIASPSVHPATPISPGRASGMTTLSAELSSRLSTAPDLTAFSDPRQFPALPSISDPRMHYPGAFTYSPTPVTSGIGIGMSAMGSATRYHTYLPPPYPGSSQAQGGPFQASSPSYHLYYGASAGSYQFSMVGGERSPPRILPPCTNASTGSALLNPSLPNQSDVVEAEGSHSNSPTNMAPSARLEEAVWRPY
# Target sequence (Q13951 whole entry, looked up): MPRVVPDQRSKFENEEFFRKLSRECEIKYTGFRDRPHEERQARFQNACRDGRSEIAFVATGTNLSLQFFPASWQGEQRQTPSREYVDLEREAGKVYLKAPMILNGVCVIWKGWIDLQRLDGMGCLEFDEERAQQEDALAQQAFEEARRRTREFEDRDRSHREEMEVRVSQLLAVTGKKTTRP
#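 Inhibition was taken as any reduction in AlphaScreen signal from the CBF-beta–RUNX1 pair (His and biotin tags, 30 nM each), measured after compound (15 min) and bead (90 min) incubations at room temperature.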
# Numbers without * were called inactive; ? = inconclusive; / = no result given; ! = not confirmed by another sample; [ ] = another dose, or the depositor's remark. Unless noted, calls come from the whole dose curve; as a rule, active = well fitted curve in the direction sought with a large enough effect; inconclusive = small, poorly fitted or top-dose-only effect, or another doubt; inactive = no such curve, though single readings can be large; an effect the other way counts as inactive or inconclusive.
SMILES,MBNL1-CUG inh,hERG WT inh,VDR inhibitor,PLK1 PBD block,KCNH2 3.1 block,CBFb-RUNX1 inh
CCOC(=O)c1c(C)oc2ccc(OCc3cc(C(=O)OC)oc3C)cc12,-3.4%,-6.0,-19.2%,26.7µM*,-9.7,15.7%
C=C1C=CS(=O)(=O)N(C(CC(C)C)C(=O)OC)C1 (centres undefined),/,/,-23.6%,/,/,2.8%
Cc1ccn(CCC(=O)NC2CCCc3c2cnn3-c2cccc(C)c2C)n1 (centres undefined),2.5%,3.3,-17.7%,29.9µM*,-0.3,/
CC(=O)NCCc1nc2ccccc2n1CCOc1ccccc1,-11.9%,-3.9,-16.0%,23.8µM*,0.4,7.6%
Cc1cccc(NC(=O)NNC(=O)c2cc3occc3[nH]2)c1C,3.3%,-13.5,8.5%,-7.0%,-449.3*,/
Fc1ccc2c(c1)-c1nc(-c3ccccc3)cc(-c3ccccc3)c1CO2,/,/,-4.4%,/,/,/
CN1N/C(=C\c2ccccc2)N=C2C(=O)N(C)C(=O)N=C21,/,/,50.1µM*,/,/,/
C[C@H](CCC(=O)O)C1CC[C@H]2C3CC[C@@H]4C[C@H](O)CC[C@]4(C)C3C[C@H](O)[C@]12C (some centres undefined),/,/,-11.1%,/,/,13.9%
O=C(COc1ccc(/C=N/NC(=O)c2ccccc2O)cc1)Nc1ccc([N+](=O)[O-])cc1,/,17.6,-23.3%,21.2µM*,-2.8,8.8%
Cc1ccccc1NCC(=O)N/N=C/c1ccc([N+](=O)[O-])cc1,?,-12.4,0.4%,0.7%,-111.8*,9.3%
O=C(c1ccccc1)c1cn(Cc2ccc(F)cc2)c2ccccc2c1=O,/,/,-7.4%,/,/,/
COC(=O)c1c(-c2ccccc2)csc1N,3.8%,12.9,5.8%,10.6µM*,7.4,-9.4%
CC(=O)c1ccc(NS(=O)(=O)c2ccc3[nH]c(=O)[nH]c3c2)cc1,/,/,9.9%,/,/,/
CCc1ccc(-n2nc(CO)c(C(=O)NCc3ccccc3OC)n2)cc1,/,/,2.5%,/,/,/
CC(=O)/C(=N/Nc1ccccc1)Sc1nnc(CCc2ccccc2)n1-c1ccccc1,32.1%,-6.1,-16.8%,-10.7%,-90.2*,1.6%
COC(=O)c1ccc2c(=O)n(CCCCCC(=O)N3CCN(c4ccccc4)CC3)c(=O)[nH]c2c1,-0.3%,-8.3,?,29.9µM*,1.2,1.2%
Cc1cc(C)c(NC(=O)C(=O)NCC(c2cccnc2)N2CCN(c3ccccc3F)CC2)c(C)c1 (centres undefined),/,/,-1.2%,/,/,/
COc1ccc(C)cc1NC(=O)c1cc2c(s1)-c1ccccc1SC2,/,/,8.7%,/,/,/
CCCCCCOC(=O)C(C#N)c1nc2ccccc2nc1N1CCN(C)CC1 (centres undefined),11.0%,9.4,-18.5%,-0.4%,-70.8*,5.5%
C=CCN=Cc1c(C)[nH]n(-c2ccccc2)c1=O,5.1%,-0.1,-16.4%,-3.5%,/,-1.3%
c1ncc(-c2ccoc2)c(NC2CC2)n1,/,/,50.1µM*,/,/,/
CCCCn1c(C)cc2c(c1=O)[C@H]1O[C@](CCCCN3C(=O)c4ccccc4C3=O)(Cc3ccccc31)O2,-6.1%[11.5 µM],/,/,/,/,/
CC(=O)Nc1ccc(-c2sc(Nc3cccc4ccccc34)n[n+]2-c2ccccc2)cc1,46.2%,-5.6,-5.1%,-11.8%,-15.7,/
O=C(C1=C(O)C(=O)N(c2nc3ccc(Cl)cc3s2)C1c1ccco1)c1ccco1 (centres undefined),/,-7.1,?,21.2µM*,3.1,/
CC(=O)N1CCc2c(sc3c2c(=O)n(CCc2ccccc2)c(=O)n3Cc2cccc(C)c2)C1,/,/,-13.6%,/,/,/
SMILES,MBNL1-CUG inh,hERG WT inh,VDR inhibitor,PLK1 PBD block,KCNH2 3.1 block,CBFb-RUNX1 inh
COc1cc(/C=C2/C(=O)NN(c3ccccc3)C2=O)cc(Br)c1O,?,-8.8,?,-7.6%,-4.6,/
Cc1cc(NC(=O)CSc2nc(N)c(NC(=O)c3ccco3)c(=O)[nH]2)no1,-10.9%,5.6,?,29.9µM*,1.2,4.6%
Cc1cc(C)cc(-n2c(C)nc3cc(C(=O)NCc4ccccc4Cl)ccc32)c1,/,/,2.8%,/,/,/
O=C(C1CC=CCC1)N1CCN(C(=O)C2CC=CCC2)CC1 (centres undefined),0.7%,-11.9,-22.4%,29.9µM*,-9.3,2.5%
CCOc1cccc(NC(=O)C2CC(=O)N(C)C(=Nc3ccc(F)cc3)S2)c1 (centres undefined),/,/,2.2%,/,/,/
O=C(Nc1ccc2oc(-c3cc(Br)ccc3Cl)nc2c1)c1cc2ccccc2o1,/,/,-3.0%,/,/,/
CN(Cc1ccc(C#CCCO)cc1)CC1CCCN(CCc2ccc(Cl)cc2)C1 (centres undefined),-7.2%,10.1,-2.3%,2.9%,-22.5,/
O=[N+]([O-])c1ccc(O)c2ncccc12,?,-12.2,39.8µM*!,-13.3%,-1.4,?
O=C1NC(c2ccccc2)Nc2c1sc(=S)n2-c1ccccc1 (centres undefined),24.4%,1.3,-6.4%,21.2µM*,11.7,-6.1%
O=C(CCS(=O)(=O)c1ccc(Cl)cc1)Nc1ccccc1Br,2.2%,1.1,4.8%,3.7%,-7.9,/
O=C(O)c1ccccc1N/N=C/C1=C(N2CCOCC2)C(=C\c2ccccc2)/CC1,-3.3%,-13.8,-16.0%,?,0.7,?
O=C1C=CC(=O)N1c1ccc(O)cc1,-3.5%,-7.3,25.1µM*,16.8µM*,-6.1,-2.1%
COc1ccc(-c2nc3sc(CCNC(=O)C(=O)Nc4ccc(C)c(C)c4)c(C)n3n2)cc1,/,/,4.4%,/,/,/
O=C(NCCCn1ccnc1)/C(=C/c1ccc(Cl)cc1)NC(=O)c1ccccc1,1.6%,-128.9*,1.6%,1.9%,-104.8*,/
COc1ccc2[nH]c(=O)c(CN(C3CCCCC3)C(c3nnnn3Cc3ccco3)C(C)C)cc2c1 (centres undefined),?,4.0,?,?,0.3,-11.4%
